# Results as given in the supplement of paper PMC8728848.
# Shown is part of a subset that was picked to be rich in the strongest signals.
# B1: PX14343E-bfa-545-24-545 (Bacteroides fragilis) (protein)
# chain: LDRYPQEELSDGSFWKTPDDANKVVSDLYGYLSTWDQDNDINSDNATMGIKWAAGNVSKGIYDPADQGWSGDYANVRQCNLILSKIDEIPDYPEADKTKALGQVYFFRAYIYFNLIRSFGDVPYIDKPLDLKDMEGITRMPRAEVYEKIMADFDKAIAALPTEWGASDYGRVTKGAAMAMKARAALYYGNWDTAATEAKNVMDLGLYELYDKDNTGKYAELFWEKADGCDEFILVTQFNYPDKTHYLMGWECFPTKGWGGMNPTQSLVDAFEDSEGAPISKSKIYDPTDPFKNRDPRLEVDILHDGEEMYGVTIKVAPLASSGSTGINQHNDATETGYYGQKWLDPSLDPLSDGWNMGKDWVHIRYAEVLLTYAEAKNELQGLDPEAFDAVNQVRRRVGMPELQNTDPSKPTYCATQDDLRQRIRNEWRVEFCLEGGKRMWDIRRWGIAKDVLNAPFEGLKYKIVDNPNDPDKKVDGGKMCILYQGDPIILSGSRYSDNNYLFPVPQSEIDLNPALTQNPGY
# Experiments:
# Assay in all cases: glycan array binding signal (z-score within array); higher = stronger binding
# Conditions in all cases: glycan notation: IUPAC condensed, linker removed
# GlcA(b1-3)Gal = target: GlcA(b1-3)Gal
# Outline: (§1)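 Glycan array data came from 3228 arrays in the Consortium for Functional Glycomics database, and only arrays with an available protein sequence were kept. Glycan names were put into IUPAC-condensed notation, and columns mapping to the same glycan were averaged. The binding signal is a within-array Z-score, averaged across arrays of one protein sequence run at different concentrations or buffers and across linkers. A negative Z-score can be read as non-binding.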
# [1] = target: GlcA3S(b1-3)Gal(b1-4)GlcNAc(b1-2)Man
# Outline: as §1
# [2] = target: GlcNAc(a1-4)Gal(b1-4)GalNAc
# Outline: as §1
# [3] = target: GlcNAc(a1-4)Gal(b1-4)GlcNAc(b1-3)Gal(b1-4)[Fuc(a1-3)]GlcNAc(b1-3)Gal(b1-4)[Fuc(a1-3)]GlcNAc
# Outline: as §1
# [4] = target: GlcNAc(b1-2)[GlcNAc(b1-4)]Man(a1-3)[GlcNAc(b1-4)][GlcNAc(b1-2)[GlcNAc(b1-6)]Man(a1-6)]Man(b1-4)GlcNAc(b1-4)[Fuc(a1-6)]GlcNAc
# Outline: as §1
# GlcNAc(b1-3)Fuc = target: GlcNAc(b1-3)Fuc
# Outline: as §1
# [5] = target: GlcNAc(b1-3)Gal(b1-4)GlcNAc(b1-2)[GlcNAc(b1-3)Gal(b1-4)GlcNAc(b1-6)]Man(a1-6)[GlcNAc(b1-3)Gal(b1-4)GlcNAc(b1-2)Man(a1-3)]Man(b1-4)GlcNAc(b1-4)GlcNAc
# Outline: as §1
# [6] = target: GlcNAc(b1-3)Gal(b1-4)GlcNAc(b1-3)[GlcNAc(b1-3)Gal(b1-4)GlcNAc(b1-3)]GalNAc
# Outline: as §1
# Man(a1-2)Man(a1-3)Man = target: Man(a1-2)Man(a1-3)Man
# Outline: as §1
# Neu5Ac(a2-3)Gal = target: Neu5Ac(a2-3)Gal
# Outline: as §1
# [7] = target: Neu5Ac(a2-3)Gal(b1-3)GalNAc(b1-4)[Neu5Ac(a2-3)]Gal(b1-4)Glc
# Outline: as §1
# [8] = target: Neu5Ac(a2-3)Gal(b1-3)GalNAc(b1-4)[Neu5Ac(a2-8)Neu5Ac(a2-3)]Gal(b1-4)Glc
# Outline: as §1
# [9] = target: Neu5Ac(a2-3)Gal(b1-3)[Neu5Ac(a2-6)]GlcNAc(b1-3)[Fuc(a1-3)[Gal(b1-4)]GlcNAc(b1-6)]Gal(b1-4)Glc
# Outline: as §1
# [10] = target: Neu5Ac(a2-3)Gal(b1-3)]Neu5Ac(a2-3)Gal(b1-4)]GlcNAc
# Outline: as §1
# [11] = target: Neu5Ac(a2-3)Gal(b1-4)GlcNAc(b1-2)Man(a1-3)[GlcNAc(b1-4)][Neu5Ac(a2-3)Gal(b1-4)GlcNAc(b1-2)Man(a1-6)]Man(b1-4)GlcNAc(b1-4)GlcNAc
# Outline: as §1
# [12] = target: Neu5Ac(a2-3)Gal(b1-4)GlcNAc(b1-3)[Neu5Ac(a2-3)Gal(b1-4)GlcNAc(b1-6)]GalNAc
# Outline: as §1
# [13] = target: Neu5Ac(a2-3)Gal(b1-4)[Fuc(a1-3)]GlcNAc(b1-3)Gal(b1-4)GlcNAc
# Outline: as §1
# [14] = target: Neu5Ac(a2-3)Gal(b1-4)[Fuc(a1-3)]GlcNAc(b1-6)[Neu5Ac(a2-3)Gal(b1-3)]GalNAc
# Outline: as §1
# Neu5Ac(a2-6)Gal(b1-4)Glc = target: Neu5Ac(a2-6)Gal(b1-4)Glc
# Outline: as §1
# [15] = target: Neu5Ac(a2-6)Gal(b1-4)GlcNAc(b1-2)Man
# Outline: as §1
# [16] = target: Neu5Ac(a2-6)Gal(b1-4)GlcNAc(b1-2)Man(a1-6)[GlcNAc(b1-2)Man(a1-3)]Man(b1-4)GlcNAc(b1-4)GlcNAc
# Outline: as §1
# [17] = target: Neu5Ac(a2-6)Gal(b1-4)GlcNAc(b1-3)Gal(b1-4)GlcNAc
# Outline: as §1
# [18] = target: Neu5Ac(a2-6)Gal(b1-4)GlcNAc(b1-3)Gal(b1-4)GlcNAc(b1-3)[Neu5Ac(a2-6)Gal(b1-4)GlcNAc(b1-3)Gal(b1-4)GlcNAc(b1-6)]GalNAc
# Outline: as §1
# [19] = target: Neu5Ac(a2-6)Gal(b1-4)GlcNAc(b1-3)[Neu5Ac(a2-6)Gal(b1-4)GlcNAc(b1-6)]GalNAc
# Outline: as §1
# [20] = target: Neu5Ac(a2-6)Gal(b1-4)GlcNAc(b1-6)[Gal(b1-3)GlcNAc(b1-3)]Gal(b1-4)Glc
# Outline: as §1
# [21] = target: Neu5Ac(a2-6)Gal(b1-4)GlcNAc(b1-6)[Gal(b1-3)]GalNAc
# Outline: as §1
# [22] = target: Neu5Ac(a2-8)Neu5Ac(a2-8)Neu5Ac(a2-3)[Gal(b1-3)GalNAc(b1-4)]Gal(b1-4)Glc
# Outline: as §1
binder,measurement,setting,value
B1,glycan array binding signal (z-score),GlcA(b1-3)Gal,-0.027
same,glycan array binding signal (z-score),[1],-0.441
same,glycan array binding signal (z-score),[2],0.655
same,glycan array binding signal (z-score),[3],8.96
same,glycan array binding signal (z-score),[4],-0.534
same,glycan array binding signal (z-score),GlcNAc(b1-3)Fuc,-0.635
same,glycan array binding signal (z-score),[5],0.412
same,glycan array binding signal (z-score),[6],-0.23
same,glycan array binding signal (z-score),Man(a1-2)Man(a1-3)Man,-0.688
same,glycan array binding signal (z-score),Neu5Ac(a2-3)Gal,-0.082
same,glycan array binding signal (z-score),[7],-0.236
same,glycan array binding signal (z-score),[8],-0.153
same,glycan array binding signal (z-score),[9],0.395
same,glycan array binding signal (z-score),[10],-1.08
same,glycan array binding signal (z-score),[11],0.058
same,glycan array binding signal (z-score),[12],-0.912
same,glycan array binding signal (z-score),[13],-0.873
same,glycan array binding signal (z-score),[14],0.423
same,glycan array binding signal (z-score),Neu5Ac(a2-6)Gal(b1-4)Glc,-0.096
same,glycan array binding signal (z-score),[15],-0.34
same,glycan array binding signal (z-score),[16],0.074
same,glycan array binding signal (z-score),[17],-0.139
same,glycan array binding signal (z-score),[18],2.92
same,glycan array binding signal (z-score),[19],2.89
same,glycan array binding signal (z-score),[20],-0.484
same,glycan array binding signal (z-score),[21],-0.085
same,glycan array binding signal (z-score),[22],-0.399
